ALDH1A1 block = blocks purified human ALDH1A1 activity; AID 1030; 7.3% of 220,000 active; Potency, µM (titrated, usually from 75.3 µM), without a hit: top-dose activity, negative = inhibition, hits mostly inhibitors; P00352; Purified ALDH1A1, NADH fluorescence, propionaldehyde substrate;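 note: potency is the fitted concentration of half-maximal effect; plate controls were no enzyme wells and a reference inhibitor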
Target sequence (P00352 whole entry, looked up): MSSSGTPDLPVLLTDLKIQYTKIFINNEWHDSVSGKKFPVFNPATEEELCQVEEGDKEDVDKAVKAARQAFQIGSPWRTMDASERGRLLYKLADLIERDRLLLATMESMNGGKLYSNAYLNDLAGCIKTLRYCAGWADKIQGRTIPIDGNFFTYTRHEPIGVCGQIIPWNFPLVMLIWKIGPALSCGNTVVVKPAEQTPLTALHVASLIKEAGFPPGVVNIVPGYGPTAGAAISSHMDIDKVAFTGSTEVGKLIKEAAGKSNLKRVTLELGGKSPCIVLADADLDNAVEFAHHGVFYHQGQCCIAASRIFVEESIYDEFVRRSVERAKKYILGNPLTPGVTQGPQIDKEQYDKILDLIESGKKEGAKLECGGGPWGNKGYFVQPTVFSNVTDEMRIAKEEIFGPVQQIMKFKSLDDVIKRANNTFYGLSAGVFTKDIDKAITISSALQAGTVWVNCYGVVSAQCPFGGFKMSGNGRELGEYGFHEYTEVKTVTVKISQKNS
HPGD block = HPGD (human) dehydrogenase inhibition; P15428; purified HPGD, NADH fluorescence kinetic, PGE2 substrate; Potency, µM, for the others: top-dose activity change, negative = inhibition, most hits filed as inhibitors; 4.3% of 150,000 active; note: potency is the fitted concentration of half-maximal effect
Target sequence (P15428 whole entry, looked up): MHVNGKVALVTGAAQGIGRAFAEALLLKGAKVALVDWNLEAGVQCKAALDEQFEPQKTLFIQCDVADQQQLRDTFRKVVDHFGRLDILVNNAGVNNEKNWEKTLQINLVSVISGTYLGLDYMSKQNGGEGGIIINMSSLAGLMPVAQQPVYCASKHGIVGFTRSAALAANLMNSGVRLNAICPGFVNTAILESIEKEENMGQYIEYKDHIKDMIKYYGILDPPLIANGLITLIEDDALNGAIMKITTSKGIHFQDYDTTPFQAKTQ
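NADH formation kinetics: reaction with 30 uM PGE2 and 1 mM NAD+ (final), 20 nM enzyme, Tris-HCl pH 8 with Tween 20, after 15 min compound preincubation at room temperature. Fluorescence change, last versus first of five reads.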
PNC inhibitor = blocks assembly of the perinucleolar compartment | 3.1% of 140,000 active | PC3M PTB-GFP, PNC prevalence imaging, 16 h; active compounds read low | activity change (PNC), negative = inhibition, % at 10 µM | AID 2417;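 active = readout at or below -70, meaning at least 70% loss of cells showing the perinucleolar compartment, a nuclear body marking cancer cells; inconclusive = readout between -30 and a set limit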;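 note: plate controls were DMSO wells for no effect and camptothecin positive control wells for full effect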
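PC3M cells stably expressing PTB-GFP, 750–1000 cells/well, treated 16 h at 37 °C with compound (23 nl of library stock), in duplicate. After paraformaldehyde fixation and Hoechst stain, imaged at 20x; PNC prevalence scored by image analysis.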
IMPase inh = membrane-permeable compound that blocks inositol monophosphatase; CHO-M1 cells, IP1 accumulation, HTRF TR-FRET ratio; inhibition (IP1 accumulation), % at 46.1 µM; 120,000 tested, under 10 active; active = well fitted curve in the direction sought with a large enough effect in the signal ratio, not every such curve was filed as active; inconclusive = small, poorly fitted or top-dose-only effect, or a change in a side signal; inactive = no such curve, though single readings can be large or run the other way; the % refers to the signal ratio;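 note: cells stimulated with carbachol in lithium chloride buffer; plate controls were DMSO basal wells for no effect and reference inhibitor wells for full effect; higher means more IMPase inhibition seen as more IP1 and lower FRET ratio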
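Seeded CHO-M1 cells were dosed with compound at up to 46 uM, stimulated with carbachol for 30 min, then lysed in IP-One detection reagents. Higher IP1 lowers the TR-FRET signal.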
IMPase Li inh = membrane-permeable IMPase blocker, potentiated with lithium | CHO-M1 cells, IP1 TR-FRET (IP-One), carbachol + lithium | 0.35% of 210,000 active | AID 1457 | Potency, µM (top dose mostly 59.4 µM), inactives show at the highest dose activity, negative = IMPase inhibition, hits mostly inhibitors; active = well fitted inhibition curve with a large enough effect; inconclusive = small, poorly fitted or top-dose-only effect; inactive = no such curve, though single readings can be large or run the other way;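 note: IP1 builds up when IMPase is blocked and the TR-FRET signal falls; potency is the fitted concentration of half-maximal effect; plate controls were basal vehicle for no effect and high inhibitor control for full effect; nearly all actives have a fitted effect of over 50% in size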
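Steps: plate 2000 CHO-M1 cells per well and culture 16–30 h; add compound and lithium; incubate 30 min, 37C; add d2-IP1 tracer and Eu cryptate anti-IP1 antibody in lysis buffer; read after 10 min at room temperature.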
* hit, by the source's call; [ ] = dose if it differs, or a comment. Hits are enriched below; roughly 11% of the tested compounds scored in any of these assays. Unless noted, calls come from the whole dose curve; as a rule, active = well fitted inhibition curve with a large enough effect (not every such curve was filed as active); inconclusive = small, poorly fitted or top-dose-only effect, or another doubt; inactive = no such curve, though single readings can be large or run the other way. Unless noted, % is set by controls: 0 for no effect and ±100 for the full control effect.

For CCCCc1nnc(SCc2ccc(OCC)cc2)n1N the results were ALDH1A1 block 7.4%, HPGD block 25.1µM*, PNC inhibitor 21.5, IMPase inh -5.8 and IMPase Li inh -0.7%[38.3 µM].
Screening Cc1ccc(NCc2nnc(SCC(=O)Nc3cccc(O)c3)n2CC2CCCO2)c(C)c1 (configuration not stated) returned ALDH1A1 block 3.98µM*, HPGD block -8.2%, PNC inhibitor inconclusive, IMPase inh -4.1 and IMPase Li inh 6.5%[38.3 µM].
CC(=O)NC1C(=O)N=C(SCC(=O)NCc2ccccc2)NC1=O (configuration not stated) was read as ALDH1A1 block inconclusive, HPGD block -9.1%, PNC inhibitor -100.0*, IMPase inh -4.7 and IMPase Li inh 5.5%.
`C=CCN=c1scc(-c2ccccc2)n1/N=C/c1ccccn1` gave ALDH1A1 block -9.8%, HPGD block -5.5%, PNC inhibitor -105.8*, IMPase inh 15.6 and IMPase Li inh 6.5%.
For CSc1nc(C)cc(Oc2ccccc2)n1 the results were ALDH1A1 block 6.7% and IMPase Li inh 4.4%.
`CCOC(=O)/C(C#N)=C/c1ccc(-c2ccc(C)cc2)o1` gave IMPase inh -1.8.
O=C(Cn1nc2ccccc2n1)N/N=C/c1cc([N+](=O)[O-])ccc1O was read as ALDH1A1 block inconclusive and IMPase Li inh 3.0%.
CCn1c(=O)cc(SCC(=O)NCc2cccnc2)c2ccccc21 was read as ALDH1A1 block inconclusive, HPGD block inconclusive, PNC inhibitor 33.9, IMPase inh inconclusive and IMPase Li inh 10µM*.
O=C(CSc1nnc(C2COc3ccccc3O2)o1)N1CCN(c2ccccc2)CC1 (configuration not stated) was read as ALDH1A1 block 2.7% and IMPase Li inh -0.4%.
COc1ccc(N2CCN(C(=O)NC3CC(=O)N(c4ccc(OC)cc4)C3)CC2)cc1 (configuration not stated) was read as ALDH1A1 block -6.0% and IMPase Li inh -0.3%.
`CC1CCN(c2c(NCC3CCC(C(=O)NCc4ccccc4)CC3)c(=O)c2=O)CC1` (configuration not stated) gave ALDH1A1 block 8.8%, HPGD block 17.8µM*, PNC inhibitor inconclusive and IMPase Li inh 8.3%.
`CCSc1nc(-c2ccc(OC)cc2)n(-c2nc3ccccc3s2)n1` gave ALDH1A1 block inconclusive, HPGD block inconclusive, PNC inhibitor -1.9, IMPase inh 9.3 and IMPase Li inh 27.9%[38.3 µM].
For COc1ccc(-c2nn(-c3ccccc3)cc2/C=C/C(=O)N2CCN(c3ccccn3)CC2)cc1 the results were ALDH1A1 block inconclusive and IMPase Li inh 8.9%.
Cc1ccc(OCC(=O)c2c[nH]c3ccccc23)c([N+](=O)[O-])n1 was read as ALDH1A1 block -8.2% and IMPase Li inh -1.9%.
`COc1ccc(/C=C2\CCn3c2nc2cc(C(=O)O)ccc2c3=O)cc1O` gave ALDH1A1 block 22.4µM*, HPGD block 14.1µM*, PNC inhibitor -96.1*, IMPase inh inconclusive and IMPase Li inh 22.4%.
Screening Cn1cc(CNC(=O)c2cc(-c3ccccc3)nc3ccc(Br)cc23)cn1 returned ALDH1A1 block inconclusive, HPGD block -16.9%, PNC inhibitor 10.8 and IMPase Li inh 11.2µM*.
Screening Cc1cccc(OCC(=O)Nc2nnc(-c3ccco3)s2)c1 returned ALDH1A1 block 31.6µM* and IMPase Li inh -20.8%.
`CSc1ccc(Cl)c(C(=O)NC2CCCC2)c1` gave ALDH1A1 block 9.3%, HPGD block 15.8µM*, PNC inhibitor 20.1, IMPase inh 2.5 and IMPase Li inh 7.7%[38.3 µM].
O=C(C[n+]1ccn(CCCNP2(=O)C=C(c3ccccc3)OC(c3ccccc3)=C2)c1)c1cccs1 was read as ALDH1A1 block 14.1µM* and IMPase Li inh 5.1%.
`COc1cc(C(=O)Nc2ccc3[nH]c(=O)sc3c2)cc(OC)c1OC` gave IMPase inh -3.2.
For Cc1nc(NCCN2CCOCC2)c2nnn(Cc3ccccc3Cl)c2n1 the results were ALDH1A1 block 15.8µM*, HPGD block -12.1%, PNC inhibitor -6.9, IMPase inh 6.0 and IMPase Li inh 17.9%[38.3 µM].
For CC1C(=O)OC2C(O)C34C5CC(C(C)(C)C)C36C(OC(=O)C6O)OC4(C(=O)O5)C12O (configuration not stated) the results were ALDH1A1 block 5.7%, HPGD block -3.2%, IMPase inh 1.5 and IMPase Li inh 4.3%.
CC(NC(=O)/C(=C\c1cccc([N+](=O)[O-])c1)NC(=O)c1ccco1)C(=O)O (configuration not stated) was read as ALDH1A1 block 6.31µM*, HPGD block 28.2µM*, PNC inhibitor 93.0, IMPase inh -8.5 and IMPase Li inh 7.0%[38.3 µM].
`C=C1OC(CO)(n2cnc3c(N)ncnc32)C(O)C1O` (configuration not stated) gave ALDH1A1 block -2.1%, HPGD block -7.8% and IMPase Li inh -0.7%.
`CCOC(=O)CSc1nnnn1-c1cccc2ccccc12` gave ALDH1A1 block 1.78µM*, HPGD block 25.1µM*, PNC inhibitor -11.8, IMPase inh 0.1 and IMPase Li inh 7.8%.
Screening COc1ccc([N+](=O)[O-])cc1COc1cc(C)cc2oc(=O)cc(-c3ccccc3)c12 returned ALDH1A1 block 2µM*, HPGD block -22.6%, PNC inhibitor inconclusive, IMPase inh 13.3 and IMPase Li inh 13.3%[38.3 µM].
`COc1ccc(-n2c(=O)c(-c3ccc(F)cc3)nc3cncnc32)cc1` gave ALDH1A1 block -9.3% and IMPase Li inh 1.3%.
Screening Cc1ccccc1CSc1n[nH]c(NS(=O)(=O)c2ccccc2)n1 returned ALDH1A1 block -7.7%, HPGD block -24.0%, PNC inhibitor -21.6, IMPase inh 3.9[1.84 µM] and IMPase Li inh 39.1%[38.3 µM].
`Fc1cccc(-c2cc3nc4c(c(N5CCOCC5)n3n2)CCCC4)c1` gave ALDH1A1 block inconclusive, HPGD block inconclusive, PNC inhibitor -91.0*, IMPase inh 10.7 and IMPase Li inh 17.1%[38.3 µM].
For N#Cc1cccc(NC(=O)N2CCCC3(CCN(C(=O)c4cc(C(F)(F)F)cc(C(F)(F)F)c4)CC3)C2)c1 the results were ALDH1A1 block -0.5%, HPGD block -9.3% and IMPase Li inh 4.1%.
Screening COc1ccc(C(=O)Cn2nnc(-c3ccccc3NC(=O)c3ccco3)n2)cc1 returned ALDH1A1 block inconclusive, HPGD block inconclusive, PNC inhibitor 24.9, IMPase inh 9.5 and IMPase Li inh 15.0%[38.3 µM].
CN(C)S(=O)(=O)c1ccc2c(c1)c(=O)c(C(=O)NCCCN1CCCCCC1)cn2C was read as ALDH1A1 block 15µM*, HPGD block -16.4%, PNC inhibitor -23.0, IMPase inh 6.8 and IMPase Li inh 15.2%.
COc1cccc(-n2nnc3c(=O)n(Cc4c(F)cccc4Cl)cnc32)c1 was read as ALDH1A1 block inconclusive, HPGD block 28.2µM*, PNC inhibitor 5.9, IMPase inh 0.0 and IMPase Li inh 2.3%.
